Experimental findings from PubChem BioAssay (Tox21) are described below.

Molecules are shown by their SMILES. Where “and” joins values, the source holds several entries; their conditions need not be identical. Identical values can stand only once. Inconclusive results are not listed. A call without a number means that no potency is given here. Calls of active or inactive are those of the source. Unless noted, the call rests on the fitted dose curve; in most records, active means well fitted cell-killing curve with a large enough effect in the repeat runs; inconclusive means weak or mixed curves, or effect the other way; inactive means no such curve, though single readings can be large or run the other way.

Peroxisome proliferator-activated receptor gamma (Homo sapiens), sequence (P37231 whole entry, looked up): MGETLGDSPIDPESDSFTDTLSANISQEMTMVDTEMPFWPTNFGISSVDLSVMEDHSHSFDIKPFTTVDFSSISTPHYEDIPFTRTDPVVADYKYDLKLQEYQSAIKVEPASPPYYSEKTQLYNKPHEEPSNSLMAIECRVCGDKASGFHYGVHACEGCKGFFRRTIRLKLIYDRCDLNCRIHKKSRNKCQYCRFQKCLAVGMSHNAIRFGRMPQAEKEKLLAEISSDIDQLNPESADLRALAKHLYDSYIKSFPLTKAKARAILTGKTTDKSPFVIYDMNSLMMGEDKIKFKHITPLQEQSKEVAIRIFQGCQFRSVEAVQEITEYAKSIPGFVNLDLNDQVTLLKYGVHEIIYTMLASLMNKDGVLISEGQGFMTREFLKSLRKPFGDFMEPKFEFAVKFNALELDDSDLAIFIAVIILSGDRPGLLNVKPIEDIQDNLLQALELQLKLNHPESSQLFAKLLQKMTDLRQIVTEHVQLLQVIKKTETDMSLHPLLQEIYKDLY

The first experiment has as its target Peroxisome proliferator-activated receptor gamma (Homo sapiens) (UniProt P37231). The experiment in a line: qHTS assay to identify small molecule agonists of the peroxisome proliferator-activated receptor gamma (PPARg) signaling pathway (AID 743094; active means well fitted activation curve with a large enough effect in the signal ratio in the repeat runs, not every such curve was filed as active; the % refers to the signal ratio; further: potency means the concentration at half of the fitted maximal effect). As to conditions: HEK293H PPARg-UAS-bla, beta-lactamase FRET ratio, 17 h; series mostly up to 57 µM; activation: at the top concentration. The essentials: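 Stably transfected HEK293H cells (GeneBLAzer PPARg UAS-bla) were incubated with test substances for 17 h at 37C after a 5 h pre-incubation; beta-lactamase activity was then detected by FRET substrate fluorescence.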
Turning to `CCCCNC(=O)NS(=O)(=O)c1ccc(N)cc1`, the Potency entry is “inactive”.
On the same count and under the same terms, for `CCCCCCCCCCCCCCCCCC(=O)OCC(O)CO` (stereo not given) the value was “inactive”.
The same measure, in the same setting: for `COCC(C)N` (stereo not given) the value was “inactive”; for `CCCCCCCCCCCCCC(=O)OC(C)C`, “inactive”.
Regarding `N[C@@H](Cc1c[nH]c2ccccc12)C(=O)O`, the “activation” value was 0.0219% (inactive).
For `CCCCC/C(C=O)=C\c1ccccc1`, the Potency result is “inactive”.
The same measure, in the same setting: for `C=CCOC(=O)CC(C)C` the value was “inactive”.
The same measure, in the same setting: for `CC(=O)c1ccc(S(=O)(=O)NC(=O)NC2CCCCC2)cc1` the value was “inactive”.
Turning to `COC(=O)c1ccc(O)cc1`, the Potency result was “inactive”.
For the compound `Oc1cccc(O)c1`, the Potency entry is “inactive”.
Still for that read-out and setting: for `COc1ccccc1O` the value was “inactive”; for `CC(C)CC(C)CC(O)CC(C)C` (stereo not given), “inactive”; for `NC(=O)N1c2ccccc2C=Cc2ccccc21`, “inactive”.
Same read-out and setting: for `O=C1CCCCCN1` the value was “inactive”.
The same measure, in the same setting: for `O=c1c(-c2ccc(O)cc2)coc2cc(O)cc(O)c12` the value was “inactive”; for `O=C(O)Cc1cccc2ccccc12`, 27.5 µM (active).
For `COc1cc(O)c(C(=O)c2ccccc2)cc1S(=O)(=O)O`, the Potency entry was “inactive”.
The same measure, in the same setting: for `CCCCOCCOCCOC(C)=O` the value was “inactive”; for `Cn1cnc2c1c(=O)[nH]c(=O)n2C`, “inactive”.
On to `COCCOCCOC`, for which the Potency entry is “inactive”.
Same read-out and setting: for `CCOC(=O)C(C)(C)Oc1ccc(Cl)cc1` the value was “inactive”.
Consider `CC(O)COc1ccccc1` (stereo not given), for which the Potency result is “inactive”.
On the same count and under the same terms, for `Cc1cccc(C)c1O` the value was “inactive”; for `COC(=O)c1ccc(C=O)cc1`, “inactive”; for `Cc1ccc(O)c(-n2nc3ccccc3n2)c1`, “inactive”.
`Cc1cccc2ccccc12`: the Potency result is “inactive”.
In the case of `CC(=O)CCC(C)C`, the Potency entry is “inactive”.
For `O=[N+]([O-])c1ccc(O)cc1`, the Potency entry was “inactive”.
Turning to `CCCCCCCCOc1ccc(C(=O)c2ccccc2)c(O)c1`, the Potency entry was “inactive”.
Still for that read-out and setting: for `Cc1c(N(C)CS(=O)(=O)O)c(=O)n(-c2ccccc2)n1C` the value was “inactive”.

For the next experiment the target is unchanged. The experiment in a line: qHTS assay to identify small molecule antagonists of the peroxisome proliferator-activated receptor gamma (PPARg) signaling pathway (AID 743191; calls by dose curve; further: nearly all actives have a fitted effect of over 30% in size; further: potency means the concentration at half of the fitted maximal effect). To be noted: HEK293H PPARg-UAS-bla, beta-lactamase ratio, antagonist, 17 h; series mostly up to 62.6 µM; ratio activity, negative = inhibition: at the top concentration. In short, it runs like this:
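GeneBLAzer PPARg UAS-bla HEK293H cells, 5 h post-plating, exposed to compounds 17 h at 37C. LiveBLAzer B/G FRET substrate added for 1 h at room temperature; beta-lactamase reporter read by fluorescence intensity.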
Turning to `CCCCNC(=O)NS(=O)(=O)c1ccc(N)cc1`, the “ratio activity, negative = inhibition” value was 6.97% (inactive).
For `CCCCCCCCCCCCCCCCCC(=O)OCC(O)CO` (stereo not given), the Potency result was “inactive”.
Regarding `COCC(C)N` (stereo not given), the “ratio activity, negative = inhibition” value is -6.53% (inactive).
Same read-out and setting: for `CCCCCCCCCCCCCC(=O)OC(C)C` the value was 9.42% (inactive); for `N[C@@H](Cc1c[nH]c2ccccc12)C(=O)O`, 2.94% (inactive).
On to `CCCCC/C(C=O)=C\c1ccccc1`, for which the Potency entry is “inactive”.
The same measure, in the same setting: for `C=CCOC(=O)CC(C)C` the value was “inactive”; for `CC(=O)c1ccc(S(=O)(=O)NC(=O)NC2CCCCC2)cc1`, “inactive”; for `COC(=O)c1ccc(O)cc1`, “inactive”.
Still for that read-out and setting: for `Oc1cccc(O)c1` the value was “inactive”; for `COc1ccccc1O`, “inactive”.
Same read-out and setting: for `CC(C)CC(C)CC(O)CC(C)C` (stereo not given) the value was “inactive”.
With `NC(=O)N1c2ccccc2C=Cc2ccccc21`, the “ratio activity, negative = inhibition” value is -14.7% (inactive).
On the same count and under the same terms, for `O=C1CCCCCN1` the value was 0.582% (inactive).
Regarding `O=c1c(-c2ccc(O)cc2)coc2cc(O)cc(O)c12`, the Potency was 48.1 µM (active) and 38.9 µM (active).
Still for that read-out and setting: for `O=C(O)Cc1cccc2ccccc12` the value was “inactive”; for `COc1cc(O)c(C(=O)c2ccccc2)cc1S(=O)(=O)O`, “inactive”.
Take `CCCCOCCOCCOC(C)=O`: the “ratio activity, negative = inhibition” value was 7.11% (inactive).
The same measure, in the same setting: for `Cn1cnc2c1c(=O)[nH]c(=O)n2C` the value was 2.2% [at 29.1 µM] (inactive).
On to `COCCOCCOC`, for which the Potency result is “inactive”.
Consider `CCOC(=O)C(C)(C)Oc1ccc(Cl)cc1`, for which the “ratio activity, negative = inhibition” value was 0.572% (inactive).
For the compound `CC(O)COc1ccccc1` (stereo not given), the “ratio activity, negative = inhibition” value was 2.2% (inactive).
Consider `Cc1cccc(C)c1O`, for which the Potency entry is “inactive”.
The same measure, in the same setting: for `COC(=O)c1ccc(C=O)cc1` the value was “inactive”.
The same measure, in the same setting: for `Cc1ccc(O)c(-n2nc3ccccc3n2)c1` the value was “inactive”.
The same measure, in the same setting: for `Cc1cccc2ccccc12` the value was “inactive”.
As to `CC(=O)CCC(C)C`, the “ratio activity, negative = inhibition” value is 5.16% (inactive).
Turning to `O=[N+]([O-])c1ccc(O)cc1`, the Potency result was “inactive”.
In the case of `CCCCCCCCOc1ccc(C(=O)c2ccccc2)c(O)c1`, the “ratio activity, negative = inhibition” value is 13% (inactive).
On the same count and under the same terms, for `Cc1c(N(C)CS(=O)(=O)O)c(=O)n(-c2ccccc2)n1C` the value was -4.21% (inactive).

Tested on in a further experiment: not listed separately
The experiment in a line: qHTS assay to identify small molecule antagonists of the peroxisome proliferator-activated receptor gamma (PPARg) signaling pathway - cell viability counter screen (AID 743194). Further: nearly all actives have a fitted effect of over 55% in size. As to conditions: PPARg-bla HEK293H viability, CellTiter-Glo luminescence, 17 h, co-treated with 50 nM rosiglitazone; series mostly up to 62.6 µM; activity change, negative = cytotoxicity: at the top concentration. The essentials: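 Cytotoxicity counter screen in PPARg-bla HEK293H cells, same wells as reporter assay. Compounds plus 50 nM rosiglitazone (final) for 17 h at 37 C, then viability read by CellTiter-Glo luminescence.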
Take `CCCCNC(=O)NS(=O)(=O)c1ccc(N)cc1`: the Potency entry was “inactive”.
Still for that read-out and setting: for `CCCCCCCCCCCCCCCCCC(=O)OCC(O)CO` (stereo not given) the value was “inactive”.
`COCC(C)N` (stereo not given): the Potency result is “inactive”.
On the same count and under the same terms, for `CCCCCCCCCCCCCC(=O)OC(C)C` the value was “inactive”; for `N[C@@H](Cc1c[nH]c2ccccc12)C(=O)O`, “inactive”; for `CCCCC/C(C=O)=C\c1ccccc1`, “inactive”.
The same measure, in the same setting: for `C=CCOC(=O)CC(C)C` the value was “inactive”; for `CC(=O)c1ccc(S(=O)(=O)NC(=O)NC2CCCCC2)cc1`, “inactive”; for `COC(=O)c1ccc(O)cc1`, “inactive”.
The same measure, in the same setting: for `Oc1cccc(O)c1` the value was “inactive”; for `COc1ccccc1O`, “inactive”; for `CC(C)CC(C)CC(O)CC(C)C` (stereo not given), “inactive”.
Turning to `NC(=O)N1c2ccccc2C=Cc2ccccc21`, the Potency result is “inactive”.
Still for that read-out and setting: for `O=C1CCCCCN1` the value was “inactive”.
On the same count and under the same terms, for `O=c1c(-c2ccc(O)cc2)coc2cc(O)cc(O)c12` the value was “inactive”; for `O=C(O)Cc1cccc2ccccc12`, “inactive”.
For `COc1cc(O)c(C(=O)c2ccccc2)cc1S(=O)(=O)O`, the Potency result was “inactive”.
For `CCCCOCCOCCOC(C)=O`, the Potency entry is “inactive”.
As for `Cn1cnc2c1c(=O)[nH]c(=O)n2C`, the Potency entry is “inactive”.
As for `COCCOCCOC`, the “activity change, negative = cytotoxicity” value is -3.7% (inactive).
In the case of `CCOC(=O)C(C)(C)Oc1ccc(Cl)cc1`, the Potency result is “inactive”.
The same measure, in the same setting: for `CC(O)COc1ccccc1` (stereo not given) the value was “inactive”.
`Cc1cccc(C)c1O`: the Potency result was “inactive”.
Still for that read-out and setting: for `COC(=O)c1ccc(C=O)cc1` the value was “inactive”; for `Cc1ccc(O)c(-n2nc3ccccc3n2)c1`, “inactive”.
Consider `Cc1cccc2ccccc12`, for which the “activity change, negative = cytotoxicity” value is -12% [at 81.1 µM] (inactive).
For the compound `CC(=O)CCC(C)C`, the Potency entry was “inactive”.
Still for that read-out and setting: for `O=[N+]([O-])c1ccc(O)cc1` the value was “inactive”.
Still for that read-out and setting: for `CCCCCCCCOc1ccc(C(=O)c2ccccc2)c(O)c1` the value was “inactive”; for `Cc1c(N(C)CS(=O)(=O)O)c(=O)n(-c2ccccc2)n1C`, “inactive”.
